# Reference: the supplement of paper PMC6992640
# ± gives the standard deviation of the averaged measurements.
# Columns and labels:
# Assay in all cases: cell viability (% of vehicle); higher = less cytotoxic
# Details in all cases: 10 µM; 72 h
# [1] = system: HCI01 (cells of a triple-negative basal-like breast cancer xenograft)
# [2] = system: HCI03 (cells of an ER-positive luminal breast cancer xenograft)
# [3] = system: HCI09 (cells of a triple-negative luminal androgen receptor type breast cancer xenograft)
# [4] = system: HCI11 (cells of an ER-positive luminal breast cancer xenograft)
# [5] = system: HCI13 (cells of an ER-positive luminal breast cancer xenograft)
# [6] = system: HCI16 (cells of a triple-negative basal-like breast cancer xenograft)
# [7] = system: UCD52 (cells of a triple-negative basal-like breast cancer xenograft)
# [8] = system: WHIM2 (cells of a triple-negative basal-like breast cancer xenograft)
# [9] = system: WHIM30 (cells of a triple-negative basal-like breast cancer xenograft)
# 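Further: PDX cells carrying CMV promoter-driven luciferase, viability read as total photon flux per second by IVIS imaging following D-luciferin, vehicle control 0.1% DMSO.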
SMILES,cell viability [1],cell viability [2],cell viability [3],cell viability [4],cell viability [5],cell viability [6],cell viability [7],cell viability [8],cell viability [9]
CC(=O)OCC(=O)C1(O)CCC2C3CCC4=CC(=O)CCC4(C)C3C(=O)CC21C (stereo not given) [Cortisone acetate],119 ± 17,130,119 ± 47,105,96.1 ± 13,140,106 ± 31,112 ± 19,119 ± 6.2
COc1ccc(C2Sc3ccccc3N(CCN(C)C)C(=O)C2OC(C)=O)cc1.Cl (stereo not given) [Diltiazem HCl],81.5 ± 45,123,85.4 ± 4,88.9,95.5 ± 7.5,108,72.3 ± 5.6,93 ± 22,131 ± 15
O=C([O-])Cc1ccccc1Nc1c(Cl)cccc1Cl.[Na+] [Diclofenac Sodium],94.9 ± 18,120,81.3 ± 5.4,73.9,105 ± 26,111,73.6 ± 8.9,90.2 ± 14,81.348 ± 0.07
COc1cc(OC)c(C=CS(=O)(=O)Cc2ccc(OC)c(NCC(=O)[O-])c2)c(OC)c1.[Na+],126.6 ± 0.39,111,112 ± 11,99.6,40.1 ± 4.7,115,117 ± 20,73.9 ± 14,112 ± 16
COc1c(N2CC3CCCNC3C2)c(F)cc2c(=O)c(C(=O)O)cn(C3CC3)c12.Cl (stereo not given) [Moxifloxacin HCl],132 ± 5.7,124,97.1 ± 3.3,120,113 ± 14,114,133 ± 11,92.3 ± 8.9,134 ± 16
CC(NC(=O)C(O)C(C)C)C(=O)NC1C(=O)N(C)CCc2ccccc21 (stereo not given),144 ± 28,106,71.2 ± 7.3,119,102 ± 21,180,81 ± 20,69.98 ± 0.17,184 ± 11
CCOC(=O)NC1CCC2C(C1)CC1C(=O)OC(C)C1C2C=Cc1ccc(-c2cccc(F)c2)cn1 (stereo not given) [Vorapaxar],132 ± 37,121,90.5 ± 21,104,84.1 ± 22,108,76.4 ± 3.5,115 ± 27,72.6 ± 10
CN1CCC(OC(c2ccccc2)c2ccccc2)CC1.Cl [Diphenylpyraline HCl],86 ± 3.4,99.9,97.7 ± 17,106,97.2 ± 13,91.7,75.5 ± 12,84.7 ± 21,107 ± 14
Cc1cc(C(C)(C)C)cc(C)c1CC1=NCCN1.Cl [Xylometazoline HCl],74.9 ± 49,114,103 ± 40,89.9,136 ± 29,106,83.9 ± 1.7,110 ± 3.6,158 ± 12
CC1=C(CC(=O)O)c2cc(F)ccc2C1=Cc1ccc(S(C)=O)cc1 (stereo not given) [Sulindac],92.1 ± 23,89.2,81.5 ± 4.2,76.2,108 ± 0.55,119,97.3 ± 3.1,88.7 ± 6.6,104 ± 13
CCCC1CC(C(=O)NC(C(C)Cl)C2OC(SC)C(O)C(O)C2O)N(C)C1 (stereo not given) [Clindamycin],142 ± 42,124,83 ± 23,106,76.4 ± 12,122,96.8 ± 12,117 ± 13,116 ± 7.1
CCCC(NC(C)C(=O)N1C(C(=O)O)CC2CCCCC21)C(=O)OCC (stereo not given) [Perindopril],110.1 ± 0.73,111,131 ± 35,111,134 ± 4.2,94.2,103 ± 2.7,102 ± 5.3,101 ± 2.5
N#CC(=C1SCC(c2ccc(Cl)cc2Cl)S1)n1ccnc1 (stereo not given) [Luliconazole],131 ± 29,108,73.3 ± 15,90.6,70.2 ± 5.6,72.4,88.5 ± 4.3,97.1 ± 3.4,130 ± 7.6
CC(C)(C)N.CCCC(NC(C)C(=O)N1C(C(=O)O)CC2CCCCC21)C(=O)OCC (stereo not given) [Perindopril Erbumine],84.9 ± 13,101,95.1 ± 11,93.5,129 ± 5.6,108,72.44 ± 0.41,98.2 ± 1.5,114 ± 28
Cc1cc(NS(=O)(=O)c2ccc(N)cc2)no1 [Sulfamethoxazole],115 ± 29,127,107 ± 30,95.4,120 ± 1.2,154,99.6 ± 4.2,117.5 ± 0.64,196 ± 4
CN1C2CCCC1CC(NC(=O)c1nn(C)c3ccccc13)C2 (stereo not given) [Granisetron],112 ± 1.8,119,108 ± 9.4,81.8,108 ± 12,89.3,105 ± 4.6,110 ± 28,133 ± 31
CC1c2cccc(O)c2C(O)=C2C(=O)C3(O)C(O)=C(C(N)=O)C(=O)C(N(C)C)C3C(O)C21.Cl (stereo not given) [Doxycycline hyclate],159 ± 22,109,94.8 ± 12,114,107 ± 5.1,134,111 ± 3.3,90.9 ± 9.3,173 ± 22
Nc1ncnc2c1ncn2C1OC(CO)C(O)C1O (stereo not given) [Adenosine],99.7 ± 3.6,123,90.4 ± 15,96.9,66.2 ± 4.5,97.7,95.7 ± 3.5,121 ± 34,124 ± 16
COc1ccc(C2(C#N)CCC(C(=O)O)CC2)cc1OC1CCCC1 (stereo not given) [Cilomilast],120 ± 9.7,114,89 ± 22,88.4,104 ± 9.8,146,103 ± 12,117 ± 8.9,113.9 ± 0.63
O=C1NC(=O)C(c2ccccc2)(c2ccccc2)N1 [Phenytoin],106 ± 8.9,151,105.6 ± 0.89,108,113 ± 16,129,99 ± 5.9,118 ± 16,160 ± 25

SMILES,cell viability [1],cell viability [2],cell viability [3],cell viability [4],cell viability [5],cell viability [6],cell viability [7],cell viability [8],cell viability [9]
CCNC1CC(C)S(=O)(=O)c2sc(S(N)(=O)=O)cc21.Cl (stereo not given) [Dorzolamide HCl],100 ± 4.5,111,96.8 ± 21,130,121 ± 5.2,98.2,71.8 ± 5.1,105 ± 8.4,89.3 ± 6.7
O=C([O-])c1cc(=O)c2c(OCC(O)COc3cccc4oc(C(=O)[O-])cc(=O)c34)cccc2o1.[Na+].[Na+] [Cromolyn sodium],136 ± 48,135,97.1 ± 3.8,71.8,102 ± 13,116,113 ± 5,134 ± 15,121 ± 4.5
O=C(O)CCNC(=O)c1ccccc1 [Betamipron],121 ± 22,105,87.5 ± 28,98.2,69.8 ± 10,98.9,99.9 ± 9.4,101 ± 11,108 ± 4.5
CN(C)CC(c1ccc(O)cc1)C1(O)CCCCC1.O.O=C(O)CCC(=O)O (stereo not given) [Desvenlafaxine Succinate],91 ± 6.9,153,107 ± 13,92.6,110 ± 9.4,129,92.4 ± 9.8,105 ± 10,133 ± 2.2
CNC(=C[N+](=O)[O-])NCCSCc1csc(CN(C)C)n1 [Nizatidine],150 ± 9.3,120,108 ± 15,92.7,96.2 ± 5.7,133,83.6 ± 12,96.6 ± 1.9,123 ± 17
CCCCCCNC(=O)n1cc(F)c(=O)[nH]c1=O [Carmofur],110 ± 5.8,103,67.7 ± 9.4,131,80.9 ± 6.8,108,109 ± 41,92.5 ± 38,120 ± 17
COc1ccc(C=Cc2cc(OC)c(OC)c(OC)c2)cc1OP(=O)([O-])[O-].[Na+].[Na+] [Fosbretabulin (Combretastatin A4 Phosphate (CA4P)) Disodium],185 ± 47,115,110 ± 35,115,41.7 ± 5.6,132,86 ± 16,111 ± 12,104 ± 5.7
COc1cc(C(C)=O)ccc1OCCCN1CCC(c2noc3cc(F)ccc23)CC1 [Iloperidone],153 ± 25,101,117 ± 19,103,121 ± 14,172,88.2 ± 1.8,106 ± 6,122.82 ± 0.035
CCOc1nc2cccc(C(=O)O)c2n1Cc1ccc(-c2ccccc2-c2nc(=O)o[nH]2)cc1 [Azilsartan],79.7 ± 44,142,84.8 ± 13,92,99.8 ± 2.6,96.2,83.3 ± 7.1,97.9 ± 13,97.5 ± 2.2
CC1CCc2c(N3CCC(O)CC3)c(F)cc3c(=O)c(C(=O)O)cn1c23 (stereo not given) [Nadifloxacin],83.8 ± 17,122,79 ± 2.1,93.8,103 ± 3.5,120,77.6 ± 6.6,74.2 ± 3.4,122 ± 6.2
COC(=O)Nc1nc2ccc(C(=O)c3ccc(F)cc3)cc2[nH]1 [Flubendazole],104 ± 3.6,103,103 ± 2.5,81.8,102 ± 8.7,140,80.3 ± 3.1,139 ± 36,106.1 ± 0.14
CC12CCC3c4ccc(O)cc4CCC3C1CC(O)C2O (stereo not given) [Estriol],132 ± 20,118,125 ± 36,91.7,152 ± 25,152,105 ± 16,98.4 ± 8.9,150 ± 11
CCCCc1nc(Cl)c(CO)n1Cc1ccc(-c2ccccc2-c2nnn[n-]2)cc1.[K+] [Losartan Potassium (DuP 753)],126 ± 8.5,124,106 ± 8.5,79,82.7 ± 0.98,82.3,97.9 ± 7.8,87 ± 17,118 ± 2.1
CC(C(=O)[O-])c1cccc(Oc2ccccc2)c1.CC(C(=O)[O-])c1cccc(Oc2ccccc2)c1.[Ca+2] (stereo not given) [Fenoprofen Calcium],112 ± 34,100,101 ± 7.6,94.3,121 ± 16,105,83 ± 3.5,98.7 ± 7.4,169 ± 11
CC1=NN(c2ccccc2)C(=O)C1 [Edaravone],80.8 ± 11,108,91.7 ± 13,100,99.37 ± 0.89,113,87.9 ± 16,83.1 ± 24,130 ± 10
CC(C)CN(CC(O)C(Cc1ccccc1)NC(=O)OC1CCOC1)S(=O)(=O)c1ccc(N)cc1 (stereo not given) [Amprenavir (agenerase)],96.3 ± 11,99.1,85.6 ± 4.6,104,103 ± 7.5,115,56.8 ± 3.1,78.8 ± 8.7,112 ± 25
Cc1c(-c2ccccc2)oc2c(C(=O)OCCN3CCCCC3)cccc2c1=O.Cl [Flavoxate hydrochloride],87 ± 21,123,115.8 ± 0.74,90.9,128 ± 27,119,99.5 ± 2,88.5 ± 24,107 ± 9.2
Cl.Clc1ccc2nsnc2c1NC1=NCCN1 [Tizanidine HCl],115 ± 7.6,125,95.5 ± 43,102,125 ± 25,100,84.3 ± 0.65,88.3 ± 14,117 ± 20
Cc1ccccc1N1C(=O)c2cc(S(N)(=O)=O)c(Cl)cc2NC1C (stereo not given) [Metolazone],121 ± 18,129,98.5 ± 8.3,57.9,132 ± 16,198,107 ± 1.9,103 ± 6.2,127 ± 13
CCN(CC)CCOC(=O)C(c1ccccc1)c1ccccc1.Cl [Adiphenine HCl],93.1 ± 17,129,99.2 ± 22,94.9,57.1 ± 3.2,110,92.2 ± 7.6,92.4 ± 9.5,117 ± 17
